# Compound activity: PubChem BioAssay, several laboratories
# BAP1 block: human BAP1 deubiquitinase inhibition; Q92560; recombinant BAP1, Ub-AMC hydrolysis fluorescence kinetic; stronger effect = lower value; calls only at 20 µM; hit rate 0.48% among 72,000; AID 436;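 active = activity remaining at or below 50% of control, provided the compound also passes the data quality filters; inactive = the rest, including low values that fail the filters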
# PLAP act: activates human placental alkaline phosphatase; activation fold at 20 µM; purified PLAP enzyme, luminescent substrate read-out; stronger effect = higher value; P05187; hit rate 1.2% among 96,000; in the data active = activation fold above about 2
# Target sequence (P05187 whole entry, looked up): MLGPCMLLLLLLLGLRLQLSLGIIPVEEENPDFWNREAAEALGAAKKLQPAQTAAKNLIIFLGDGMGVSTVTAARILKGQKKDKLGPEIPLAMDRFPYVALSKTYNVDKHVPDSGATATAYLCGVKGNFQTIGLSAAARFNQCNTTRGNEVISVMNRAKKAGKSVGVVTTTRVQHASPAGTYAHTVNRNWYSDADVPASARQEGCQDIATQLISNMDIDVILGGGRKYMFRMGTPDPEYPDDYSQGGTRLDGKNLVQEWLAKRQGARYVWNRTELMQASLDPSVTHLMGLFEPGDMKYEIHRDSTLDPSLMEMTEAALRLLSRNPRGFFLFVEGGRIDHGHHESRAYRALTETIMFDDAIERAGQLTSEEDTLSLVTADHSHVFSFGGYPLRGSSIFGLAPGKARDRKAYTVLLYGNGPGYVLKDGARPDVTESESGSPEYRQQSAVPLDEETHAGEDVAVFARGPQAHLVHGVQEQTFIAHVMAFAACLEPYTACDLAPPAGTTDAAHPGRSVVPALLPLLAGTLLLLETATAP
# sEH inh: inhibitors of human soluble epoxide hydrolase | recombinant human sEH enzymatic activity assay | inhibition, % at 2 µM | hit rate 0.34% among 91,000 | AID 707; in the data active = inhibition above about 80%
# sEH act: soluble epoxide hydrolase (human) activation. P34913. purified human sEH enzymatic activity, activator screen. activation, % at 2 µM. hit rate 0.04% among 91,000; in the data active = activation above about 37%
# BAP1 inh conf: BAP1 (human) enzyme inhibition, confirmed | shares compounds with BAP1 block | % of control activity, % at 20 µM | hit rate 8% among 310 | purified BAP1, Ub-ethyl ester hydrolysis, HPLC; stronger effect = lower value;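 active = percent of control activity at or below 60%; inconclusive = HPLC trace unusable from injection failure or solvent front hiding peaks; inactive = the rest, plus ubiquitin peak ratio over a set limit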
# Hits are given with their value; n = inactive; u = inconclusive; x = no result given; + = active, no number. The list is not random: actives were taken first. Their share in the collection is about 1.3%.
SMILES,BAP1 block,PLAP act,sEH inh,sEH act,BAP1 inh conf
COc1ccc(OC)c(NC(=O)c2cc3n(n2)C(C(F)(F)F)CC(c2ccc4c(c2)OCO4)N3)c1 (stereo not given),+,x,x,x,n
CC1CCN(S(=O)(=O)c2ccc(NC(=O)Cn3nnc(-c4ccccc4)n3)cc2)CC1,n,n,n,n,x
N#Cc1c(/N=C/c2ccco2)oc(-c2ccccc2)c1-c1ccccc1,+,n,n,n,u
O=C(O)CCc1ccc(-c2ccccc2)n1CC(=O)O,n,n,n,n,x
C=CCn1cc(C(=O)NCc2ccco2)c(=O)c2cc(S(=O)(=O)N3CCCCCC3)ccc21,+,n,n,n,n
O=C(O)CCc1ccc(-c2ccccc2)n1-c1cccc(O)c1,+,n,n,n,n
CC1=CC(C)(C)Nc2ccc(C)cc21,x,n,n,n,x
O=C1CSC(c2ccc(Br)cc2)N1c1ccccn1 (stereo not given),n,x,x,x,x
CC1=CC(C)(C)Nc2cc(C)c(C)cc21,+,n,x,x,49
CC(C)[C@H](N)c1nnc(SCC(=O)c2ccc(Cl)cc2)o1,x,n,n,n,x
C/C(=N/NC(=O)c1ccccn1)c1ccco1,x,n,n,n,x
Cc1ccc(-c2c(C)sc(=NC(=O)c3ccco3)n2C)cc1,x,n,n,n,x
Cc1cc(S(=O)(=O)N2CCN(c3ccccc3C)CC2)ccc1F,+,n,n,n,n
Cc1cc(NC(=O)c2ccc(COc3ccc(Cl)c(C)c3)o2)no1,+,n,n,n,n
CCCn1c2c(c(O)c(C(=O)Nc3ccccc3)c1=O)CCCC2,+,n,n,n,n
O=C(Cn1cnc2sc(-c3ccccc3)cc2c1=O)NCc1ccco1,+,n,n,n,n
CC1CCCN(S(=O)(=O)c2ccc(NC(=O)Cn3nnc(-c4ccccc4F)n3)cc2)C1 (stereo not given),+,n,n,n,26
COc1ccc(C(=O)NCCCN2CCCC2=O)cc1,x,n,n,n,x
CCCCCOC(=O)C1=C(C)NC(=O)NC1c1cccc(Br)c1 (stereo not given),n,x,x,x,x
O=c1[nH]c(SCc2ccc(F)cc2)nc2c1cnn2-c1ccc(F)cc1,+,n,n,n,57
Nc1c(C(=O)NCc2ccco2)sc2nc3c(cc12)C(=O)CCC3,+,n,n,n,n
CSc1ccc(C2C(C#N)=C(N)Oc3c2ccc(=O)c2c(C)oc(C)c32)cc1 (stereo not given),+,n,n,n,n
CCOc1ccc(NC(=O)c2ccc([N+](=O)[O-])cc2)cc1,n,x,x,x,x
Nc1c(C(=O)c2ccc(Br)s2)oc2ccccc12,+,n,n,n,n
CCOc1cccc(C=Nc2cccc(-c3nc4cc(C)ccc4o3)c2C)c1O,n,x,x,x,x
SMILES,BAP1 block,PLAP act,sEH inh,sEH act,BAP1 inh conf
COc1ccc(C)cc1S(=O)(=O)N(CC(=O)N1CCOCC1)Cc1ccccc1,n,n,x,x,x
CC1=C(C(=O)OCCOc2ccccc2)C(c2ccccc2F)C2=C(CC(C)(C)CC2=O)N1 (stereo not given),n,x,x,x,x
Cc1cc(S(=O)(=O)N2CCN(c3c(C)cccc3C)CC2)ccc1F,n,n,n,n,x
CN(C)c1ccc(NC(=O)CSc2nc3ccccc3c(=O)n2C2CCCCC2)cc1,+,n,n,n,57
Nc1nc(-c2cccnc2)nn1C(=O)COc1ccccc1,+,n,n,n,n
CCC(C)OC(=O)C1=C(C)NC(=O)NC1c1ccc(OC)cc1 (stereo not given),n,x,x,x,x
COc1ccc(OC)c2c1sc(=NC(=O)c1ccco1)n2C,+,n,n,n,n
CN(CC(=O)N1CCN(c2ccc(F)cc2)CC1)S(=O)(=O)c1ccc(F)cc1,+,n,n,n,n
CCOC(=O)C(C(C)=O)c1c(Br)c(O)c(O)c2c(C(=O)c3ccc(C)cc3)coc12 (stereo not given),+,n,n,n,n
CCCC1=C(C(=O)OCC)C(c2cccc([N+](=O)[O-])c2)NC(=O)N1 (stereo not given),n,x,x,x,x
CCOC(=O)c1oc2ccc(S(=O)(=O)n3nc(-c4ccc(OC)cc4)cc3N)cc2c1C,+,n,x,x,n
CCOc1ccc(NC(=O)COc2ccc(C)cc2Br)cc1,n,x,x,x,x
CCn1c2ccccc2c2cc(NC(=O)CSc3nnc(C4CC4)n3Cc3ccco3)ccc21,+,n,n,n,n
COCCn1nnnc1C(C(C)C)N(Cc1cccnc1)Cc1cc2cc(OC)ccc2[nH]c1=O (stereo not given),+,n,n,n,n
CCCSc1nc2c(cnn2-c2ccc(F)cc2)c(=O)[nH]1,n,n,n,n,x
CCOC(=O)c1c(C)n(-c2ccc(C)cc2)c2c(C(C(C)=O)C(=O)O)c(Br)c(O)c(O)c12 (stereo not given),x,n,n,n,x
CC(C)c1cc(Nc2cccc(O)c2)cc(C(C)C)c1O,+,n,n,n,n
COc1ccc2cc(C(c3nnnn3Cc3ccccc3)N3CCCCCC3)c(=O)[nH]c2c1 (stereo not given),+,n,n,n,50
COc1ccc(OC)c(NC2=NC3(CCCC3)N=C(N)N2)c1,n,n,n,n,x
CC1=C(C(=O)Nc2ccc(C)cc2)C(c2ccc(Cl)cc2)n2ncnc2N1 (stereo not given),n,x,x,x,x
COc1ccccc1NC(=O)c1cc2n(n1)C(C(F)(F)F)CC(c1ccc3c(c1)OCO3)N2 (stereo not given),x,n,n,n,x
COc1ccc(-n2nc(C(=O)Nc3ccc4c(c3)OCO4)c3c4ccccc4n(C)c3c2=O)cc1,+,n,n,n,n
CCOC(=O)c1oc2ccc(S(=O)(=O)n3nc(-c4ccccc4)cc3N)cc2c1C,x,n,n,n,x
O=C(NCc1ccco1)c1cc2n(n1)C(C(F)(F)F)CC(c1ccc(Br)cc1)N2 (stereo not given),+,n,n,n,u
COc1ccc(OCCSc2nc3ccccc3n2C)cc1,n,x,x,x,x
SMILES,BAP1 block,PLAP act,sEH inh,sEH act,BAP1 inh conf
Cc1occc1C(=O)N/N=C/c1c[nH]c2ccccc12,x,n,n,n,x
CCOC(=O)c1ccc(N2C(=O)CC(N3CCN(CC=Cc4ccccc4)CC3)C2=O)cc1 (stereo not given),n,x,x,x,x
CCOC(=O)c1oc2ccc3c(c2c1C)C(=O)CC1(CCN(C(=O)OCC)CC1)O3,+,n,x,x,n
Cc1cc(=O)[nH]c(SCC(=O)Nc2nc(-c3ccccc3)cs2)n1,n,n,n,n,x
Cc1ccccc1OCc1nnc(SCC(=O)Nc2ccc3c(c2)oc2ccccc23)n1C,+,n,n,n,n
O=C(c1ccc(F)cc1)N1c2ccccc2CCc2ccccc21,n,x,x,x,x
O=C(CSc1nnc(C2CC2)n1Cc1ccccc1)c1cc2ccccc2o1,+,n,n,n,n
CCCCOc1ccc(NC2=NC3(CCCC3)N=C(N)N2)cc1,+,n,n,n,n
Cc1ccc(-c2nnn(CC(=O)Nc3ccc(S(=O)(=O)N4CCC(C)CC4)cc3)n2)cc1,+,n,n,n,n
Cc1ccc(-c2cc(C(=O)OCC(=O)Nc3cc(C)on3)c3ccccc3n2)c(C)c1,+,n,n,n,n
COCCn1nnnc1C(C(C)C)N(Cc1ccccc1)Cc1cc2cc(OC)ccc2[nH]c1=O (stereo not given),n,n,x,x,x
C=CCOC(=O)C(C#N)c1nc2ccccc2nc1N1CCN(Cc2ccc3c(c2)OCO3)CC1 (stereo not given),+,n,x,x,n
CCC(C)(C)n1nnnc1C(c1ccc(C)cc1)N1CCN(Cc2ccc3c(c2)OCO3)CC1 (stereo not given),x,x,n,n,x
